KDM5B inh: Primary screen for KDM5B Histone Demethylases FDH-coupled qHTS. Lysine-specific demethylase 5B (Homo sapiens), Q9UGL1. KDM5B demethylase, FDH-coupled NADH fluorescence (FDH is formaldehyde dehydrogenase). Potency, µM (top dose mostly 57.7 µM), most hits filed as inhibitors. 220,000 tested, 2.6% active; active = well fitted inhibition curve with a large enough effect; also: 0% is about no effect; nearly all actives have a fitted effect of over 70% in size
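Here, H3K4me3 peptide (12.5 µM in substrate mix) is demethylated by KDM5BΔAP, 200 nM final, after 10 min compound exposure. Formaldehyde product is coupled through FDH (0.25 U/mL in mix) to NADH fluorescence; 30-min ΔRFU feeds dose-response curves.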
Numbers without * were called inactive; i = inactive. The full list was thinned out, with hits kept by preference. Potency is read from the fitted curve at half-maximal effect.

SMILES	KDM5B inh
CC(C)C(C)NC(=O)c1ccc(I)cc1 (configuration not stated)	i
Cc1ccc(-c2nc(CN3CCCC3c3ccsc3)co2)c(C)c1 (configuration not stated)	i
Cc1ccc(-c2ccc(=O)n(Cc3noc(C(=O)NC(C)Cc4ccco4)n3)n2)cc1 (configuration not stated)	i
N#Cc1ccccc1Sc1ccccc1C(=O)Oc1ccc(Cl)cc1Cc1ccccc1	i
CCOc1ccccc1C(=O)OCc1ccc(C#N)cc1	i
CCCCn1c(=O)[nH]c(=O)c2c1nc(CSc1nnnn1C1CC1)n2C	i
C[S+](=O)([O-])N1CCn2ncc(C(=O)Nc3ccc(Cl)cc3Cl)c2C1	i
CCCc1cc(=O)[nH]c(SC(C)C(=O)NC)n1 (configuration not stated)	i
Cc1ccc(C(CNC(=O)c2cc(=O)c3cc(Br)ccc3o2)N2CCC(C)CC2)o1 (configuration not stated)	i
CC1(C(=O)NCc2ccc(F)cc2)COCc2cnc(Nc3ccccc3)nc21 (configuration not stated)	i
Cn1cc2c3c(cccc31)CN(C(=O)C1CCC1)CC2	32µM*
CCOc1ccc(C2NC(=O)N(Cc3nncn3C(C)C)C3=C2C(=O)OC3)cc1 (configuration not stated)	i
O=C(NCc1ccco1)c1ccc(Cn2ccn3nc4c(c3c2=O)CCCC4)cc1	i
COCC(C)n1c(COc2ccccc2F)nnc1SCC(=O)OC(C)(C)C (configuration not stated)	i
CN(C)CCNC(=O)c1nc2nc(-c3ccccc3)c(-c3ccncc3)cc2n1C	22µM*
Cc1nn(CC(=O)NCc2ccccc2)c(=O)c2nc(C(C)C)sc12	i
CC(=O)Nc1cccc(Oc2ccc3nnc(-c4ccc(Cl)cc4)n3n2)c1	i
Fc1ccc(-c2ccc3ncc(Nc4ccccn4)n3n2)cc1	i
COc1ccc(OC)c(-c2cnc3[nH]cc(CC(=O)NCc4cccnc4)c3c2)c1	i
COc1ccc(C(=O)NC[C@H]2O[C@H](Cc3cc(CN4CCOCC4)on3)CC[C@@H]2O)cc1	i
Cc1ccccc1-c1nc2cnccn2c1NCCC(=O)N1CCCCC1	25µM*
COC(=O)c1cn(CC(=O)Nc2ccccc2)c2ccccc12	i
COc1ccc2cc(CN(C)C(=O)C3CCN(S(=O)(=O)c4cc(F)ccc4F)CC3)ccc2c1	i
COCCOc1ccc(-c2nc(C)ccc2OC)cc1	25µM*
O=C(NCc1nnc2n1C(C(=O)N1CCOCC1)CC2)c1cccnc1 (configuration not stated)	i
SMILES	KDM5B inh
O=c1c2ccc(Cl)cc2ncn1Cc1coc(-c2cccs2)n1	i
COC(=O)c1sc(NC(=O)[C@@H](NC(=O)c2ccccc2F)C(C)C)nc1C	i
CC1(C)CC(NC(=S)Nc2ccc(SC(F)F)cc2)CC(C)(C)N1	i
COc1ccc(C2NC(=O)NC3=C2C(=O)N(Cc2ccccc2)C3)cc1OC (configuration not stated)	i
COCCNC(=O)c1nc2sccn2c1Br	i
COc1ccc(-c2cc(N3CCCN(C(=O)c4ccsc4)CC3)n[nH]2)cc1	i
CCc1c(C)sc(NC(=O)/C=C/c2ccccc2)c1C#N	i
COc1ccc(CCc2nc3nccc(-c4cccc(OC)c4)n3n2)cc1	18µM*
CCc1ccc(C(=O)C(C#N)C(=O)NCc2ccccc2)cc1 (configuration not stated)	i
O=C(NCCC1CCCCC1)c1c[nH]c2ncccc12	i
COc1ccc(OC2CCN(C(C)=O)CC2)c(C(=O)N2C[C@@H]3CCC[C@H]2C3)c1	i
O=C(NCc1ccccn1)C1CCN(Cc2cc3n(n2)CCCNC3)CC1	i
c1cc(-c2cc3c(ccn3Cc3ccncc3)c(N3CCOCC3)n2)c2[nH]ncc2c1	25µM*
COc1ccc(OC)c(CN2CCNc3cnc(-c4ccccc4)cc3C2)c1	32µM*
O=C(Cn1ccn2nc(-c3ccc(F)cc3)c(CO)c2c1=O)Nc1cccc(C(F)(F)F)c1	22µM*
OC1(CN2CCCCC2)CCN(Cc2ccc(F)c(Cl)c2)C1 (configuration not stated)	i
O=C(CSc1nnc(-c2ccc(Cl)cc2)n1CC1CCCO1)Nc1ccc2c(c1)OCCO2 (configuration not stated)	i
O=C(c1ccc([N+](=O)[O-])cc1Cl)N1CCN(c2ccccn2)CC1	i
CCOCCn1cnc(-c2ccccc2)c1-c1ccccc1OCC(N)=O	i
CN(C)C(=O)c1ccc2c(c1)n(Cc1cccc(F)c1)c(=O)c1ccnn12	32µM*
Cc1ccc(Cl)cc1N1CCN(Cc2nc3c([nH]2)c(=O)n(C)c(=O)n3C)CC1	i
Cc1ccc(CNCc2ccc(-c3ccc(F)cc3)o2)cc1	i
O=[S+]1([O-])NC2(CCN(CC3CCCCC3)CC2)COc2ccccc21	71µM*
CN1CCCC1COc1ccc2c(n1)CN(Cc1ccc(C(F)(F)F)cc1)C(=O)CO2 (configuration not stated)	i

Assay outcomes from PubChem.
